Laboratory results as given in PubChem BioAssay AID651625 (National Center for Advancing Translational Sciences (NCATS), 2012).
The source made the active and inactive calls.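 How the source made its calls: active means inhibition of at least 60% at a 114 µM dose; inconclusive means inhibition from 30% up to under 60% at that dose; inactive means inhibition under 30% at 114 µM.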

biological target: Ubiquitin carboxyl-terminal hydrolase 5 (Homo sapiens) (UniProt P45974); test: Inhibitors of USP1/UAF1: SAR in USP5 diubiquitin SDS-PAGE gel assay; conditions: USP5 K63 diubiquitin cleavage, 1 h; series mostly up to 114 µM; inhibition: at the top concentration
Source text: Deubiquitinating enzymes (DUBs) are a class of enzymes that can cleave isopeptide bond formed between the C-terminal carboxylate of ubiquitin and a lysine side-chain amino group on the target protein. Among them, ubiquitin specific proteases (USPs) constitute the largest DUB family. Human USPs are emerging as promising targets for pharmacological intervention because of their connection to a number of human diseases, including prostate, colon and breast cancer (1, 2), pediatric acute lymphoblastic leukemia (3), and familial cylindromatosis (4). The advantage of inhibiting USPs lies in the potential specificity of therapeutic intervention that can lead to better efficacy and reduce nonspecific side effects. In a collaboration between the University of Delaware and the NIH Chemical Genomics Center, a high-throughput screen assay was developed to screen for USP1/UAF1 inhibitors (5). This assay is a selectivity assay that tested for activity in a USP5 diubiquitin SDS-PAGE gel assay and inactivity is the desired outcome for this assay. […]
The inhibition assay contains 5 nM USP5, 2 microM K63 linked diubiquitin, and inhibitors at varied concentrations (0.08 microM - 114 microM). […] The intensity of the individual diubiquitin and monoubiquitin band was quantified using Quantity One 4.3.1 (Biorad, Hercules, CA). The percentage of the conversion was determined and used to calculate the reaction rate. […]

Chain of Ubiquitin carboxyl-terminal hydrolase 5 (Homo sapiens) (P45974 whole entry, looked up): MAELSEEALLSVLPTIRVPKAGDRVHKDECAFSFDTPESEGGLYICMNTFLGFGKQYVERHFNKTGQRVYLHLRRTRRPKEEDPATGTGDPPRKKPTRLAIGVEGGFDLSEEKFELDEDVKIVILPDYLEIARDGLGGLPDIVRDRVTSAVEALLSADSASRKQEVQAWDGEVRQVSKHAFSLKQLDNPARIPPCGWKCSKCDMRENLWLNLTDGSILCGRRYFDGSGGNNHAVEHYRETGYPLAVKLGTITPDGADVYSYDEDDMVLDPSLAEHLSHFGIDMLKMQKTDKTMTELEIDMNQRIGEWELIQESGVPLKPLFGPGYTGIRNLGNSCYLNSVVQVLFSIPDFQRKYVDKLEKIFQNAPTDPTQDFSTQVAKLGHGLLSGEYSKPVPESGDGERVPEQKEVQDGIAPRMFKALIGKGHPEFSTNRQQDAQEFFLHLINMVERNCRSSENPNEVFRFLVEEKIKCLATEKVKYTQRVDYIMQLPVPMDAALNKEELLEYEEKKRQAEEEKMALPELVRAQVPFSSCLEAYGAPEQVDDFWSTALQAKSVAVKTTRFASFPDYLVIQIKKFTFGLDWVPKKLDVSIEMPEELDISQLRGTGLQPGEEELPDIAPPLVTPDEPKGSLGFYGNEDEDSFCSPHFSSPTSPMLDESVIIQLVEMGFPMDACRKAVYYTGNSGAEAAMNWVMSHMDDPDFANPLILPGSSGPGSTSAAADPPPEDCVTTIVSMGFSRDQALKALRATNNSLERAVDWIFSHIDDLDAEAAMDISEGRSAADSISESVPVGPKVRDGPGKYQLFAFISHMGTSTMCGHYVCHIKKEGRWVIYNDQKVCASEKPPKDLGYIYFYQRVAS

Structure (SMILES)	inhibition
Cc1cnc(-c2ccccc2C(C)C)nc1NCc1ccc(-n2ccnn2)cc1	2% (inactive)
